From paper PMC5540273 (PLoS ONE, 2017)

Each molecule was assayed on T1, p38-gamma. Conditions: concentration: 1 μM, replicates: in singlicate; n = 1.
T1 construct: gene MAPK12
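Further: KINOMEscan kinase panel screen.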

Compound	%Inh
OCCOCCn1ccc2ncnc(Nc3ccc(Oc4cccc(Cl)c4)c(Cl)c3)c21	0%
Fc1cccc(COc2ccc(Nc3ncnc4cc[nH]c34)cc2Cl)c1	20%
CC(C)(C)OC(=O)NC1CCCN(c2cc(-c3ccc4c(N)n[nH]c4c3)nc(N)n2)C1 (centres unmarked) [GSK2286096]	0%
Oc1ccc2ncnc(Nc3ccc(OCc4ccccc4)cc3)c2c1 [GI262866]	0%
CC(C)N1CCC(n2cnc(-c3ccc(F)cc3)c2-c2ccnc(N)n2)CC1 [SB-223132]	60%
O=C(Nc1ccccc1)Nc1ccc(Oc2ccc3nccn3n2)cc1	30%
COc1ccc(Nc2nccc(N3CCC(NC(=O)c4cccc(NC(C)=O)c4)C3)n2)cc1 (centres unmarked) [GSK1379732]	7%
COC(=O)c1cccc(NC(=O)NCCNc2ccnc(Nc3ccc(F)cc3)n2)c1 [GSK1379883]	0%
Clc1cccc(-c2nc(Nc3ccncc3)c3ccccc3n2)c1 [GW873004]	0%
CNc1nccc(-c2c(-c3ccc(F)cc3)ncn2CCCN2CCOCC2)n1 [SB-222516]	4%
Cl.c1ccc(Cn2ncc3cc(Nc4ncnc5ccccc45)ccc32)cc1 [GW273749]	0%
C[C@@H]1CCN(C(=O)CO)C[C@@H]1N(C)c1ncnc2[nH]ccc12	1%
Nc1n[nH]c2nnc(-c3ccccc3)cc12 [SB-517389]	0%
CCC(CC)(CC)n1cnc2c(N)ncnc21 [SKF-97620]	1%
CCn1c(-c2ccncc2)nc2cnccc21 [SB-735216]	20%
Cc1ccc(NC(=O)c2cccc(C#N)c2)cc1-c1ccc(C(=O)Nc2ccncc2)cc1 [GSK1398463]	26%
Cc1cc(N2CCC(NS(=O)(=O)c3ccc(F)cc3)CC2)nc(Nc2cccc(C#N)c2)n1.O=C(O)C(F)(F)F [GSK1653537]	0%
O=C(c1ccc(-c2cc(-c3c[nH]nc3-c3ccccn3)ccn2)cc1)N1CCCC1 [GW792479]	66%

Compound	%Inh
Cn1ccc2ncnc(Nc3ccc(Oc4cccc(Cl)c4)c(Cl)c3)c21	8%
Fc1ccc(-c2ncn(CCCNCc3ccccc3)c2-c2ccncc2)cc1	24%
Cn1cc(-c2ccc3c(c2)CCN3C(=O)Cc2cccc(C(F)(F)F)c2)c2c(N)ncnc21 [GSK2606414]	2%
Cn1ccc2ncnc(Oc3ccc(NC(=O)Nc4cccnc4)c(Cl)c3)c21	21%
O=C(NCCCN1CCCC1=O)c1cnc(NCc2cc(Cl)ccc2Cl)nc1NC1CCNCC1	18%
Fc1cccc(COc2ccc(Nc3ncnc4sc(-c5ccc[nH]5)cc34)cc2Cl)c1 [GW707818]	7%
COc1ccc(Nc2nccc(N3CCC(NC(=O)Nc4ccc5c(c4)OCO5)C3)n2)cc1 (centres unmarked) [GSK1379745]	3%
O=C(Nc1n[nH]c2nc(-c3ccco3)c(Br)cc12)c1ccc(CN2CCCC2)cc1.O=C(O)[C@H](O)[C@@H](O)C(=O)O [SB-742352]	10%
Nc1nc(-c2cccnc2)c(-c2ccnc3ccccc23)s1 [GW684083]	0%
NC(=O)c1sc(-n2cnc3ccccc32)cc1OCc1ccccc1F [GSK1024306]	0%
COc1cc2c(Nc3cccc(NC(=O)c4ccccc4)c3)ncnc2cc1OCCCN1CCOCC1 [GSK223810]	6%
CSc1nn2c(=O)cc(N3CCOCC3)nc2n1Cc1cccc(Cl)c1Cl [GSK2347225]	16%
FC(F)(F)c1ccc(-c2cc(-c3c[nH]nc3-c3ccccn3)ccn2)cc1 [GW599550]	16%
COc1ccc(-c2oc3ncnc(N)c3c2-c2ccc(OC)cc2)cc1 [SB-589132]	8%
c1ccc(-c2ccc3c(-c4ccnc(Nc5ccc6c(c5)OCCO6)n4)cnn3n2)cc1 [GW818941]	0%
Clc1cc(Nc2ncnc3cc[nH]c23)ccc1OCc1ccccn1	22%
CC(C)(C)c1ccc(-n2cnc3c(N)ncnc32)cc1 [SKF-97263]	32%
